Columns and labels:
Experiment in all cases: pooled miR-30 sensor sort-seq; sequence = guide strand
Details in all cases: shRNA
GINS3 = target: GINS3
GIP = target: GIP
GP1BA = target: GP1BA
GORASP1 = target: GORASP1
GP6 = target: GP6
GOLGA1 = target: GOLGA1
GPAA1 = target: GPAA1
GPIHBP1 = target: GPIHBP1
GPR3 = target: GPR3
GPR89B = target: GPR89B
GPS1 = target: GPS1
GRHL3 = target: GRHL3
GYG1 = target: GYG1
H2AFZ = target: H2AFZ
GUCY2F = target: GUCY2F
GTF2H5 = target: GTF2H5
HBQ1 = target: HBQ1
HDHD2 = target: HDHD2
HHATL = target: HHATL
HIST1H4A = target: HIST1H4A
HIST2H3A = target: HIST2H3A
HLA-DRA = target: HLA-DRA
HMOX1 = target: HMOX1
HMGB2 = target: HMGB2
HMGN1 = target: HMGN1
Also: reference of the scale not given here.

TTTGTGGCTAGTGAAACTGTAC
sensor-assay potency score (higher = more potent) (GINS3): -0.833

TTCTCTTCTTGTAATTCTGAAC
sensor-assay potency score (higher = more potent) (GINS3): -1.11

AATACTGTAGTCACTGATGAAA
sensor-assay potency score (higher = more potent) (GIP): -1.63

AACTTGACCACAGTCCTTGTGG
sensor-assay potency score (higher = more potent) (GP1BA): 0.0455

TTCAGCATTGTCCTGCAGCCAG
sensor-assay potency score (higher = more potent) (GP1BA): -0.558

ATTTTCAGCATTGTCCTGCAGC
sensor-assay potency score (higher = more potent) (GP1BA): -0.496

TAGAGGATCTCACAGTTGCATA
sensor-assay potency score (higher = more potent) (GP1BA): -1.69

TTCAGTAGTGCCTTCAGGGTGT
sensor-assay potency score (higher = more potent) (GORASP1): 0.45

TTTGTTGGTAGAGATGAGGTTT
sensor-assay potency score (higher = more potent) (GP6): -0.205

TTATCTTCTGCAAGTTTCGGAC
sensor-assay potency score (higher = more potent) (GOLGA1): -0.221

TTATCCTCCAACTTATGGGGGA
sensor-assay potency score (higher = more potent) (GORASP1): -0.359

TTATACACCATCAGCTTCAAGG
sensor-assay potency score (higher = more potent) (GORASP1): -1

TACACCATCAGCTTCAAGGGCT
sensor-assay potency score (higher = more potent) (GORASP1): 0.394

TTTGGCTGTCTAGAGAAGCAGT
sensor-assay potency score (higher = more potent) (GP1BA): -0.816

TTTTACACTAAGGAAAATGAAT
sensor-assay potency score (higher = more potent) (GP6): -1.19

TTGACCACAGTCCTTGTGGCAC
sensor-assay potency score (higher = more potent) (GP1BA): -0.461

TGACTTGGAGTTATACACCATC
sensor-assay potency score (higher = more potent) (GORASP1): -1.14

TAGCCCTGTACCATCTCTCGGG
sensor-assay potency score (higher = more potent) (GP6): -0.328

TTGTTTTCTAATGTGAAGGGAA
sensor-assay potency score (higher = more potent) (GP6): -0.126

TATACAGCGAGTTCTCTTGGAG
sensor-assay potency score (higher = more potent) (GP1BA): -0.385

TTGGGGTCCATCTAGGTGGGAA
sensor-assay potency score (higher = more potent) (GP1BA): -0.196

TTTGGTATTGTATACAGCGAGT
sensor-assay potency score (higher = more potent) (GP1BA): -0.992

TTTCCGGGAGAAACTCTGCGTG
sensor-assay potency score (higher = more potent) (GPAA1): -0.575

TATAGCGCTCGTGGGTCTCATC
sensor-assay potency score (higher = more potent) (GPAA1): -1.61

TAGCATCGGTAGGTTCCGCTGT
sensor-assay potency score (higher = more potent) (GP6): -0.0169

TTTACTTAGTTCCTGCTGCTGG
sensor-assay potency score (higher = more potent) (GOLGA1): 0.484

TAGTGGATTCTTGTGTTGGATG
sensor-assay potency score (higher = more potent) (GP1BA): -1.15

TGAAGATGGTTCCACATCCAGC
sensor-assay potency score (higher = more potent) (GORASP1): -1.37

TATAGTAGTGAAGAACTTCAGC
sensor-assay potency score (higher = more potent) (GOLGA1): -0.313

TTTTGAGACAAAGTCAGGCTTC
sensor-assay potency score (higher = more potent) (GP6): 0.424

TATTTTTTGAGACAAAGTCAGG
sensor-assay potency score (higher = more potent) (GP6): -1.21

TTCGTTTGTGAATGAGACGGTC
sensor-assay potency score (higher = more potent) (GP6): 0.0865

TAGCGCTGCCAGGAAGAGCTGC
sensor-assay potency score (higher = more potent) (GPAA1): -1.02

TCCATGTAGTCACTCTGCCTGG
sensor-assay potency score (higher = more potent) (GORASP1): -1.3

ATTATTAGGATCACAGCCCCGA
sensor-assay potency score (higher = more potent) (GP6): -0.0711

TTCCACATCCAGCACATGCCAC
sensor-assay potency score (higher = more potent) (GORASP1): -1.05

TAGCTCAGCACGCACAACGGCG
sensor-assay potency score (higher = more potent) (GPAA1): -1.38

AATATTAGCATTGATACCCATT
sensor-assay potency score (higher = more potent) (GORASP1): -1.46

TTTCAGGTAGAGCTCTTGGAGT
sensor-assay potency score (higher = more potent) (GP1BA): -0.846

TAGACGGGAAACTTGTCTGAAT
sensor-assay potency score (higher = more potent) (GP1BA): -0.507

TTGCACAGGCTGATCTTGTTTT
sensor-assay potency score (higher = more potent) (GP6): -0.638

TTGAGCTTGCGGAACATGCCCT
sensor-assay potency score (higher = more potent) (GPAA1): -0.132

TAACTCGCTGCACTGGAGGTGG
sensor-assay potency score (higher = more potent) (GORASP1): -0.397

TTCTGCGTCAGGTTGCAGCGCT
sensor-assay potency score (higher = more potent) (GPIHBP1): -0.795

TAGACAGTGAAGGGCAACCAGC
sensor-assay potency score (higher = more potent) (GPR3): -1.54

TACCATAGACATCTCTTGCCCC
sensor-assay potency score (higher = more potent) (GPR89B): 0.0271

TCAGCTACCATAGACATCTCTT
sensor-assay potency score (higher = more potent) (GPR89B): 0.143

TTGTAGTTCTTCAGGTCTGTGT
sensor-assay potency score (higher = more potent) (GPS1): -0.35

TTGATCTGGCAGACAGCACGGT
sensor-assay potency score (higher = more potent) (GRHL3): -0.0201

TTTAATGAAAACCTCTAGCAAC
sensor-assay potency score (higher = more potent) (GYG1): -1.05

ATAATGTCTGTACAAAACCAAA
sensor-assay potency score (higher = more potent) (H2AFZ): -1.91

TACTGTGTAAGCGACCAGCAGT
sensor-assay potency score (higher = more potent) (GYG1): -0.399

TCTAGCAACTGTAACAGACTTT
sensor-assay potency score (higher = more potent) (GYG1): -0.0429

TTGAAGAATTGTAACAGTGCTG
sensor-assay potency score (higher = more potent) (GUCY2F): 0.627

TAATATTGGTCTTCTTCCCTTT
sensor-assay potency score (higher = more potent) (GUCY2F): -0.067

TAATGGTCAACACTGCATCATA
sensor-assay potency score (higher = more potent) (GUCY2F): -1.31

TTTACCTTTAAGTCTTTTGATG
sensor-assay potency score (higher = more potent) (H2AFZ): -0.972

TTCTGCTATTACAAAGACGTGA
sensor-assay potency score (higher = more potent) (GTF2H5): -0.0161

TTCCATTTCCATTTGAATCTGT
sensor-assay potency score (higher = more potent) (GUCY2F): 0.512

TTGCTCAGAAGCAAGATGCAAC
sensor-assay potency score (higher = more potent) (GYG1): -0.936

TAAACTTCCAACTTGCTCAAAT
sensor-assay potency score (higher = more potent) (H2AFZ): -0.831

TTGGTCGTTGTTCTGCAGCCTC
sensor-assay potency score (higher = more potent) (GUCY2F): -0.834

TAATCTGGAAGCTTACACTGGC
sensor-assay potency score (higher = more potent) (GUCY2F): 0.71

ATCAATGTCTTGAATGATGAAC
sensor-assay potency score (higher = more potent) (GTF2H5): -1.38

TAGATGGTTCCAAACAACGGTG
sensor-assay potency score (higher = more potent) (GUCY2F): -1.15

TTTAAGAACTGATACAGCCATC
sensor-assay potency score (higher = more potent) (GYG1): -1.1

TTTAGGTGTCGATGAATACGGC
sensor-assay potency score (higher = more potent) (H2AFZ): -0.619

TTTGAAGCCACAGTAACACTTA
sensor-assay potency score (higher = more potent) (H2AFZ): 0.62

TAAATTGAATTGTAGATGGTTC
sensor-assay potency score (higher = more potent) (GUCY2F): -0.461

TGAAGAATTGTAACAGTGCTGA
sensor-assay potency score (higher = more potent) (GUCY2F): -0.218

TTATAAAGTAAGCAAATCCATT
sensor-assay potency score (higher = more potent) (GUCY2F): -1.1

TAGATTTTAGGTGTCGATGAAT
sensor-assay potency score (higher = more potent) (H2AFZ): -1.16

TTAATATCTTGAGTTTCCCTTA
sensor-assay potency score (higher = more potent) (GYG1): -0.312

TAGCAAGTTGCAAGTGACGAGG
sensor-assay potency score (higher = more potent) (H2AFZ): -0.877

TTGAAGCAGAGGTAAAACGTTG
sensor-assay potency score (higher = more potent) (GYG1): -0.811

TTAGGTGTCGATGAATACGGCC
sensor-assay potency score (higher = more potent) (H2AFZ): -0.494

TTACTGTACACAGAAAACTGGT
sensor-assay potency score (higher = more potent) (GYG1): -0.292

TACAGCAGAAACTGCTTCATGG
sensor-assay potency score (higher = more potent) (GTF2H5): -0.967

TAACAGACTTTTCTCAACCCAG
sensor-assay potency score (higher = more potent) (GYG1): -0.49

TTTCACATCTTGATTTGTCAGT
sensor-assay potency score (higher = more potent) (GUCY2F): -0.489

TTGAATTGTAGATGGTTCCAAA
sensor-assay potency score (higher = more potent) (GUCY2F): -0.33

TTAAACTTCCAACTTGCTCAAA
sensor-assay potency score (higher = more potent) (H2AFZ): -1

TTTGTCTTGGCCTTTCCGGAGT
sensor-assay potency score (higher = more potent) (H2AFZ): -0.897

TAACCAATTCTGCTATTACAAA
sensor-assay potency score (higher = more potent) (GTF2H5): -1.59

TTGAATGATGAACTTCTTCCCC
sensor-assay potency score (higher = more potent) (GTF2H5): -0.395

TTGAACTTATCCACCAGAGTGG
sensor-assay potency score (higher = more potent) (H2AFZ): -0.27

TACAGAACTGAACAAAAGCATT
sensor-assay potency score (higher = more potent) (GYG1): -1.48

TAACCATCAGAGAACACACTGC
sensor-assay potency score (higher = more potent) (GYG1): 0.344

TTACATATGAGCAGGTGTCTTT
sensor-assay potency score (higher = more potent) (GYG1): -0.417

TGGGAGAAGTAGGTCTTCGTGG
sensor-assay potency score (higher = more potent) (HBQ1): -0.972

TTGCTGCCCAGCTTCTTCCACA
sensor-assay potency score (higher = more potent) (HBQ1): -1.27

TTTCTCAACCTTTCTAACAGGT
sensor-assay potency score (higher = more potent) (HDHD2): 0.329

TTTCTTCATCTGATGCTCGATA
sensor-assay potency score (higher = more potent) (HDHD2): -0.755

TAGAAGTTGTACTTGAGCAGGT
sensor-assay potency score (higher = more potent) (HHATL): 0.918

TAGCAAACAGCACATGTCCGGA
sensor-assay potency score (higher = more potent) (HHATL): -0.627

TAGATCAGACCAGAGATCCGCT
sensor-assay potency score (higher = more potent) (HIST1H4A): 0.162

AAAAACACCTTGAGCACCCCGC
sensor-assay potency score (higher = more potent) (HIST1H4A): 0.101

TGGCGCACAGGTTCGTGTCTTC
sensor-assay potency score (higher = more potent) (HIST2H3A): -0.891

TTCGTGTCTTCGAACAGCCCCA
sensor-assay potency score (higher = more potent) (HIST2H3A): -0.563

TACCTCTGGAGGTACATTGGTG
sensor-assay potency score (higher = more potent) (HLA-DRA): -0.943

TCTTCTATCACCCTCTGCCTGA
sensor-assay potency score (higher = more potent) (HMOX1): -0.665

TTGCACTTTGTTGCTGGCCCGC
sensor-assay potency score (higher = more potent) (HMOX1): -1.2

TCTTCTGGGAAGTAGACAGGGG
sensor-assay potency score (higher = more potent) (HMOX1): -0.217

TTTGCAGACATGGTCTTCCATC
sensor-assay potency score (higher = more potent) (HMGB2): -0.617

TCTTCAGTGATCTTCTCTCTAA
sensor-assay potency score (higher = more potent) (HLA-DRA): -0.905

TTCTTGGTTAGCCACTTCGGCC
sensor-assay potency score (higher = more potent) (HMGN1): -1.77

TATCTTTGGCTGACTGCTCAGA
sensor-assay potency score (higher = more potent) (HMGB2): -0.772

TAGGGGATGACCTCCTGCCAGC
sensor-assay potency score (higher = more potent) (HMOX1): -1.69

TTAGAGTACGGAGCAATCGAAG
sensor-assay potency score (higher = more potent) (HLA-DRA): -1.52

TTGCGGTGCAGCTCTTCTGGGA
sensor-assay potency score (higher = more potent) (HMOX1): -0.856

TCAAACATAAACTCGCCTGATT
sensor-assay potency score (higher = more potent) (HLA-DRA): -0.205

TTTAGCTGACAACCGCGCCGAT
sensor-assay potency score (higher = more potent) (HMGN1): -0.654

TTTAGGAGCATTGGGGTCCTTT
sensor-assay potency score (higher = more potent) (HMGB2): -0.857

TTTAGGAACATTCAACATCAGA
sensor-assay potency score (higher = more potent) (HMGB2): -0.879

TTAGCTTAGCTGCTTTCTGTTC
sensor-assay potency score (higher = more potent) (HMGB2): -0.873

TTAGCTGACAACCGCGCCGATC
sensor-assay potency score (higher = more potent) (HMGN1): -1.18

TAGAGCTGCTTGAACTTGGTGG
sensor-assay potency score (higher = more potent) (HMOX1): 0.136

TTCTGGTTCGTTCTTCTTCTTT
sensor-assay potency score (higher = more potent) (HMGB2): -0.774

TTATCCTTCGCTGCTGCCTTTT
sensor-assay potency score (higher = more potent) (HMGN1): -1.55

TAAGTCTTCTTTAGTTTCTTGG
sensor-assay potency score (higher = more potent) (HMGN1): 0.158
